53 compounds from PubChem BioAssay AID485346 (Sanford-Burnham Center for Chemical Genomics, 2010) can be followed below.

The inhibition is the relative decrease from the control value, in per cent.

About 10,000 (3%) of roughly 330,000 compounds were called active.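 The calls were made as follows: active = inhibition of at least 50% at 8 µM in the primary screen; inactive = the rest.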 Shown is part of a subset that was picked to be rich in actives.

Chain of Protein Mdm4 (Homo sapiens) + E3 ubiquitin-protein ligase Mdm2 (Homo sapiens) (O15151 whole entry, looked up): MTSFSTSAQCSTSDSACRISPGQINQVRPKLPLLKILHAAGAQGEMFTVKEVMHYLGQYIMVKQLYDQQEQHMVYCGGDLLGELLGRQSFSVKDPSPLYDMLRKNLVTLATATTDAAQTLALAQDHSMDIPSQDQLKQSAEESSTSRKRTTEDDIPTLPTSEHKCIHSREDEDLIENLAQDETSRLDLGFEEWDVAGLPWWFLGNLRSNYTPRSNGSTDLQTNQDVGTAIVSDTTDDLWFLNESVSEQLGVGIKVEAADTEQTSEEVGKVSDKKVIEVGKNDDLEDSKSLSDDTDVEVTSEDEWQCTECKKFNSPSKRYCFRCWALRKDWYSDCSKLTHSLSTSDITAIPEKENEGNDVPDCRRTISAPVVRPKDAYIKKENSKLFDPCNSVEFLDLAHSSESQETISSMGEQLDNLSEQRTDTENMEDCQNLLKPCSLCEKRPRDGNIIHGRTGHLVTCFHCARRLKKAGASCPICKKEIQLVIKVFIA
Chain of Protein Mdm4 (Homo sapiens) + E3 ubiquitin-protein ligase Mdm2 (Homo sapiens) (Q00987 whole entry, looked up): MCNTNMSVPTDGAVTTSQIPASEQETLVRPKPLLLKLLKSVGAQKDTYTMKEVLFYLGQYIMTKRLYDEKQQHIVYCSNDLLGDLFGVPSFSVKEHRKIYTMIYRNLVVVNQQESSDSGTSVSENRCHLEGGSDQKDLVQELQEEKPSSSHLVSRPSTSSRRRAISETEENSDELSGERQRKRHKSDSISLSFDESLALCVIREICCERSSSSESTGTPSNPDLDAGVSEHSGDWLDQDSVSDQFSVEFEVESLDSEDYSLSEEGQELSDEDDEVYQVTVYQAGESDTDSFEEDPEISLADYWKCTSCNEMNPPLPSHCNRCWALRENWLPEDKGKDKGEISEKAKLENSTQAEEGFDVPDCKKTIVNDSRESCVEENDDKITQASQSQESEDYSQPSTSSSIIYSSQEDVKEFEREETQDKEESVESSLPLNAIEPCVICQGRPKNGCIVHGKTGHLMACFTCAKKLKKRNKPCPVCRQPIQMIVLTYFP

This assay concerns the target Protein Mdm4 (Homo sapiens) + E3 ubiquitin-protein ligase Mdm2 (Homo sapiens) (UniProt O15151+Q00987). Briefly: disruptors of Mdm2/MdmX RING complex – cell-based, luminescence, split luciferase, SaOS-2, uHTS, primary screen (AID 485346). Particulars: SaOS-2 split-luciferase Mdm2/MdmX complementation, at 8 µM, active compounds read high.
Consider `COc1ccc2cc(C3=CC(=O)C[C@H](c4ccc5c(c4)OCO5)C3)ccc2c1`, for which the inhibition was 3.41% (inactive).

For the compound `COc1ccc(S(=O)(=O)N2CCCC(C(=O)Nc3ccc(NC(=O)c4ccccn4)cc3)C2)cc1` (stereo not drawn), the inhibition is -15.5% (inactive).

Turning to `COc1ccc(/C=C/C(=O)c2ccc(NS(=O)(=O)c3ccc(C)cc3)cc2)cc1O`, the inhibition is 65.1% (active).

In the case of `COc1ccc(OC)c(S(=O)(=O)NCCC(C)C)c1`, the inhibition is 22.1% (inactive).

Turning to `COc1ccc(O)c(C(=O)c2cnc3c(c2)c(-c2ccc(F)cc2)c(C#N)c(=O)n3C)c1`, the inhibition was 12.9% (inactive).

Regarding `CCOC(=O)c1ccc(N2C(=O)CC(N(C)Cc3ccccc3)C2=O)cc1` (stereo not drawn), the inhibition is -7.46% (inactive).

For `COCCCNC(=O)CN1CCN(Cc2ccccc2Cl)C1=O`, the inhibition was -6.08% (inactive).

In the case of `Cc1ccc(CS(=O)(=O)c2ncc(Cl)c(C(=O)Nc3nnc(C)s3)n2)cc1`, the inhibition is 99.7% (active).

Turning to `COc1ccccc1NC(=O)CCC(=O)OC(C)C(=O)c1ccccc1` (stereo not drawn), the inhibition was -23.8% (inactive).

As for `O=C(CCCN1C(=O)/C(=C/c2cccs2)SC1=S)Nc1ccc(O)cc1`, the inhibition was 62.6% (active).

Turning to `Cn1c2ccccc2c(=O)c2c(=O)n(Cc3ccco3)c(COc3ccccc3)nc21`, the inhibition is 33.8% (inactive).

For the compound `CC#CC[N+](C)(C)CCCCCC`, the inhibition was -0.896% (inactive).

On to `Oc1c(Br)cccc1/C=N/Nc1c(F)c(F)c(F)c(F)c1F`, for which the inhibition is 82.4% (active).

As to `COc1cc(NS(=O)(=O)c2ccc(NC(=O)c3ccc(S(=O)(=O)N4CCCCC4)cc3)cc2)ncn1`, the inhibition is 13.5% (inactive).

In the case of `O=C(Oc1ccc(Br)cc1)c1cccnc1`, the inhibition is -5.87% (inactive).

With `O=C(Nc1ccc2c(c1)OCO2)c1ccc(N2C(=O)c3ccccc3C2=O)cc1`, the inhibition was 8.21% (inactive).

Consider `CSc1nsc(NC(=O)Nc2ccccc2)n1`, for which the inhibition is -31.4% (inactive).

As for `Cc1c(NC(=O)Nc2ccccc2Cl)sc(=S)n1C`, the inhibition was -28% (inactive).

`COc1cccc(CC(=O)OCC(=O)NCc2ccc3c(c2)OCO3)c1`: the inhibition is 1.87% (inactive).

As for `CC(C)(C)C(=O)NC(NC(=S)Nc1ccc(S(N)(=O)=O)cc1)C(Cl)(Cl)Cl` (stereo not drawn), the inhibition was 18.8% (inactive).

As to `COc1ccc(N2CCN(CCNC(=O)Nc3cc(Cl)ccc3Cl)CC2)cc1`, the inhibition was 14.4% (inactive).

Take `Cc1ccc(Nc2nnc(SC(C)C(=O)NC3CC3)s2)cc1` (stereo not drawn): the inhibition was 22.3% (inactive).

In the case of `CCOc1cc(N2CCOCC2)c(OCC)cc1NC(=O)COc1cccc2cccnc12`, the inhibition is 90.6% (active).

`CCN(Cc1ccncc1)C(=O)CCc1ccccc1`: the inhibition is 16.5% (inactive).

On to `COc1ccccc1-c1sc2ccccc2c1-c1ccc(C(C)=O)cc1`, for which the inhibition is 7.74% (inactive).

With `Cc1cccnc1NC(=O)c1cccc(S(=O)(=O)N2CCN(c3ccc(F)cc3)CC2)c1`, the inhibition is 28.4% (inactive).

Take `O=C(CNC(=O)Cc1ccccc1)N=Nc1c(O)[nH]c2ccc(Br)cc12`: the inhibition was 37.6% (inactive).

Regarding `N#Cc1c(N)nc2c(c1N)CC(C(F)(F)F)O2` (stereo not drawn), the inhibition was 9.73% (inactive).

Take `COc1ccc(CNC(=O)c2cc3c(=O)n4ccccc4nc3n(CC3CCCO3)c2=N)cc1` (stereo not drawn): the inhibition was 22.4% (inactive).

Turning to `Cc1ccc(S(=O)(=O)c2nnn3c2nc(N2CCN(c4ccccn4)CC2)c2ccccc23)cc1`, the inhibition is 10.2% (inactive).

As for `Cc1ccc(C)c(CN2CCC(CNC(=O)Nc3ccc(C)c(F)c3)CC2)c1`, the inhibition is 42.6% (inactive).

As for `CC1O[C@H](OC2C(COC3OC(CO)C(O)[C@H](O)C3O)OC(OC3CC[C@]4(C)C(CC[C@@]5(C)[C@@H]4C=C[C@]46OC[C@@]7(CCC(C)(C)C[C@H]74)C(O)C[C@@]56C)C3(C)C)C(O)C2O)C(O)C(O)C1O` (stereo partly drawn), the inhibition is -4.59% (inactive).

For the compound `Cc1cc(C(=O)COC(=O)CNC(=O)c2ccc(F)cc2)c(C)n1Cc1ccco1`, the inhibition was 56.9% (active).

Take `Nc1nonc1-n1nnc(C(=O)N/N=C/c2ccccc2O)c1CN1CCCC1`: the inhibition is 52.8% (active).

For `CCOC(=O)Cn1c(-c2cccnc2Cl)nc2ccccc21`, the inhibition was -0.413% (inactive).

Take `COc1ccc(-c2c(C)cc3oc(=O)cc(-c4ccccc4)c3c2C)cc1F`: the inhibition is 2.64% (inactive).

With `Cc1cccc(NC(=O)C(C)SCc2ccccc2)c1` (stereo not drawn), the inhibition was 0.19% (inactive).

Regarding `CCOC(=O)C(C(=O)OCC)C(C#N)c1ccccc1` (stereo not drawn), the inhibition was -30.8% (inactive).

Take `CNC(=S)N/N=C/c1cn(Cc2ccc(C)cc2)c2ccccc12`: the inhibition was 42.2% (inactive).

Regarding `Cc1ccc(-c2csc(NC3OC(=O)c4ccccc43)n2)cc1` (stereo not drawn), the inhibition is 63.6% (active).

For the compound `O=C(OCc1cc(=O)n2ccsc2n1)C1(c2ccc(Cl)cc2)CC1`, the inhibition was -13.2% (inactive).

As to `CCCCN1C(=S)NC[C@@H]1C(C)CC` (stereo partly drawn), the inhibition was -2.44% (inactive).

Turning to `O=C(NNC1=C(C(=O)C(F)(F)F)CCC1)c1ccncc1`, the inhibition is 8.09% (inactive).

For the compound `CCc1ccc2c(c1)C1(NN=C(c3ccccc3)S1)C(=O)N2` (stereo not drawn), the inhibition is 73% (active).

`CNC(=O)c1ccsc1NC(=O)c1ccc(S(=O)(=O)N2CCc3ccccc32)cc1`: the inhibition is 38% (inactive).

On to `CC1C(=O)NC(=O)C1c1ccccc1` (stereo not drawn), for which the inhibition was 10.9% (inactive).

Turning to `CCCCN(CC)CCCNC(=O)c1ccc(CSc2nc3ccncc3[nH]2)cc1`, the inhibition is 6.18% (inactive).

Take `COc1c(C)c2c(c(O)c1C/C=C(\C)CCC(=O)O)C(=O)OC2`: the inhibition was 97.1% (active).

For the compound `C/C(=N\OCC(=O)O)c1ccc(Cl)cc1`, the inhibition is -3.73% (inactive).

Consider `CC1(C)CC(N2CCN(C(c3ccccc3)c3ccccc3)CC2)=CC(=[N+]2CCCCC2)C1`, for which the inhibition is 90.1% (active).

Turning to `CC1(c2ccccc2)NC(=O)N(CC(=O)Nc2cc(Cl)ccc2N2CCOCC2)C1=O` (stereo not drawn), the inhibition is 6.67% (inactive).

In the case of `O=C(c1cccs1)N(Cc1cc2ccccc2[nH]c1=O)CC1CCCO1` (stereo not drawn), the inhibition is -37.5% (inactive).

In the case of `O=C(Nc1ccncc1)c1c(F)cccc1F`, the inhibition was 52.1% (active).
